# Assay results as given in the supplement of paper PMC6411743.
# ± gives the standard deviation of the averaged measurements. Targets with the largest changes are over-represented here; the source holds about 6,500 in all.
# Assays:
# Assay in all cases: NP40-soluble protein abundance relative to vehicle (solubility fold change) (ratio); higher = more soluble protein in presence of ATP
# [1] = target: T1, LAGE3 (UniProt Q14657)
# T1 sequence (whole entry): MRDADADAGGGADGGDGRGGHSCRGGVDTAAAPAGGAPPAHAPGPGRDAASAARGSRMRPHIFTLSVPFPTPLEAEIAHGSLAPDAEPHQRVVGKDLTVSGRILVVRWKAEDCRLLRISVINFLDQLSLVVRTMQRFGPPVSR
# Method in brief: (§1)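 Each value is a fold change relative to the detergent-processed vehicle, calculated per replicate from vsn-normalised intensities. Jurkat crude lysate received eight concentrations (0.1 to 10 mM) for 10 min at room temperature and 3 min at 37 °C, then was solubilised in 0.8% NP40 with benzonase (60 min, 4 °C). The ultracentrifuged supernatant was TMT-labelled and run by LC-MS/MS in three independent experiments.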
# [2] = target: T2, NHLRC2 (UniProt Q8NBF2)
# T2 sequence (whole entry): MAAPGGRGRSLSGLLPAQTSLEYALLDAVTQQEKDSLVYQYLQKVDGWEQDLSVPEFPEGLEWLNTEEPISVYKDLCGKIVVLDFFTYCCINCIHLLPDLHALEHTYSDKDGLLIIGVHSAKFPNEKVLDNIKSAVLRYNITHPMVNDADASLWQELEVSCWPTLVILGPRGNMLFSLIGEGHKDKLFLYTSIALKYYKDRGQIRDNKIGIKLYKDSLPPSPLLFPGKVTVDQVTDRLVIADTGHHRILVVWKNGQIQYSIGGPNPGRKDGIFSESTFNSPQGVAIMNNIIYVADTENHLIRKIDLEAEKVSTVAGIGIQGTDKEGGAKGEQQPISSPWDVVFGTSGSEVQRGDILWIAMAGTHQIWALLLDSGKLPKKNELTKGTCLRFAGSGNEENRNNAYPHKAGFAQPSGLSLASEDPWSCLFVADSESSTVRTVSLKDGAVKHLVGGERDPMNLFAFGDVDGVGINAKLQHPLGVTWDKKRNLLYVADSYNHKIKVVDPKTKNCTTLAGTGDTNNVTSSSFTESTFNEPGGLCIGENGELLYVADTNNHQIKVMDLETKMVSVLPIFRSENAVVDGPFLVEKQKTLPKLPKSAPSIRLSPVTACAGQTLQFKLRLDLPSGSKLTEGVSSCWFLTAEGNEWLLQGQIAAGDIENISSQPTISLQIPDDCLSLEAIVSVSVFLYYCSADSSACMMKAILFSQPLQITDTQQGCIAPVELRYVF
# Method in brief: as §1
# [3] = target: T3, PSMD6 (UniProt Q15008)
# T3 sequence (whole entry): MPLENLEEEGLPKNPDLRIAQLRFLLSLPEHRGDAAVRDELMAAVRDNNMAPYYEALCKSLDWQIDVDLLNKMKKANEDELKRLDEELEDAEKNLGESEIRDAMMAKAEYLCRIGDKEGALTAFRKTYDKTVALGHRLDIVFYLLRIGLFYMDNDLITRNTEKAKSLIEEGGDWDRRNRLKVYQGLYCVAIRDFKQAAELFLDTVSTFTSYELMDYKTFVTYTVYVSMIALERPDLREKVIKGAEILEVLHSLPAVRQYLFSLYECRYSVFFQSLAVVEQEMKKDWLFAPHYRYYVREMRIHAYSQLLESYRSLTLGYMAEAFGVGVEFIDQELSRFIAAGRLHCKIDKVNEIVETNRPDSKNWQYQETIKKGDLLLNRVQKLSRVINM
# Method in brief: as §1
# [4] = target: T4, UniProt Q12805|Q12805-2|Q12805-3|Q12805-4
# T4 sequence (whole entry): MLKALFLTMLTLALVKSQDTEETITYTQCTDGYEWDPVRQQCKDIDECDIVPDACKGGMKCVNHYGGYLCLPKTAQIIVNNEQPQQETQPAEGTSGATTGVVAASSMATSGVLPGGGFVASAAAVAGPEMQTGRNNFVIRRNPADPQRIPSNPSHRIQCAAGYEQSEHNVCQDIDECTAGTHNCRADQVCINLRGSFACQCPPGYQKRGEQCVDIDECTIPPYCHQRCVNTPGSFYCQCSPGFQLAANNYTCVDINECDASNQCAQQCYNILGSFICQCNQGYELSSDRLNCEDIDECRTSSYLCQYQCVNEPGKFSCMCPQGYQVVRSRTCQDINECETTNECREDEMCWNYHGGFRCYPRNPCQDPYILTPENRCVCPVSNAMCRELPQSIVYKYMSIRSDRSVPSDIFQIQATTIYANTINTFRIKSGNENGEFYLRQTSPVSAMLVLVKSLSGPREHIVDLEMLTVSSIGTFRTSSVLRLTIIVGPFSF
# Method in brief: as §1
# [5] = target: T5, UniProt Q53H96|Q53H96-2
# T5 sequence (whole entry): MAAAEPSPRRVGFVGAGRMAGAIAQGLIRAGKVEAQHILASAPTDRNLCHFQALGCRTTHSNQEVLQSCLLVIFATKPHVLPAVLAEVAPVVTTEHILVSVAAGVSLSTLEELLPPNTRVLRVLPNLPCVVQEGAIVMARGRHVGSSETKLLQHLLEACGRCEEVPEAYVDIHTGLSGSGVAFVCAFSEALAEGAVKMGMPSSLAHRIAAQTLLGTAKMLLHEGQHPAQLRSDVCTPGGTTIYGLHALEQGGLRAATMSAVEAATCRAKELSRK
# Method in brief: as §1
# [6] = target: T6, UniProt Q8N6R0
# T6 sequence (whole entry): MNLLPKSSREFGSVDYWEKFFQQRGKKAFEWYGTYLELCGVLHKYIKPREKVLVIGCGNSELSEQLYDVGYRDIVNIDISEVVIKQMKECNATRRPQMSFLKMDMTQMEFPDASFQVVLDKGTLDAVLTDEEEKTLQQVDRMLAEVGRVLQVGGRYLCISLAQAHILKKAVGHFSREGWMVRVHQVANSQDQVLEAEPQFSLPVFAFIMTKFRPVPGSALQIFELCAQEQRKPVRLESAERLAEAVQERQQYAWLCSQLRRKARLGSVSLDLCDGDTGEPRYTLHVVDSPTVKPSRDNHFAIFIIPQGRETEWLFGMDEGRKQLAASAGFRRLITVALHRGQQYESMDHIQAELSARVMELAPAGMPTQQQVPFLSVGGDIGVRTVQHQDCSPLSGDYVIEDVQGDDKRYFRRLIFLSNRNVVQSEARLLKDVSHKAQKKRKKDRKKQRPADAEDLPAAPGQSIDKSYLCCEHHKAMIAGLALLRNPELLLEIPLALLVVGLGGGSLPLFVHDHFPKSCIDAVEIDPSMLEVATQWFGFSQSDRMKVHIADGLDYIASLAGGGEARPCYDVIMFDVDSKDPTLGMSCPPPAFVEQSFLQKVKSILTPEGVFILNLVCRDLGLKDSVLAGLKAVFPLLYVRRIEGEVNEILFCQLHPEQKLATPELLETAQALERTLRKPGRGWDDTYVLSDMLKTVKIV
# Method in brief: as §1
compound,measurement,setting,value
Nc1ncnc2c1ncn2[C@@H]1O[C@H](COP(=O)(O)OP(=O)(O)OP(=O)(O)O)[C@@H](O)[C@H]1O [adenosine triphosphate],NP40-soluble protein abundance,[1]; concentration: 1mM,0.907 ± 0.071
same,NP40-soluble protein abundance,[1]; concentration: 2mM,0.909 ± 0.073
same,NP40-soluble protein abundance,[1]; concentration: 4mM,0.901 ± 0.029
same,NP40-soluble protein abundance,[1]; concentration: 6mM,0.881 ± 0.072
same,NP40-soluble protein abundance,[1]; concentration: 8mM,0.903 ± 0.034
same,NP40-soluble protein abundance,[1]; concentration: 10mM,0.882 ± 0.011
same,NP40-soluble protein abundance,[2]; concentration: 1mM,1.01 ± 0.078
same,NP40-soluble protein abundance,[2]; concentration: 2mM,0.994 ± 0.096
same,NP40-soluble protein abundance,[2]; concentration: 4mM,0.979 ± 0.091
same,NP40-soluble protein abundance,[2]; concentration: 6mM,0.976 ± 0.12
same,NP40-soluble protein abundance,[2]; concentration: 8mM,0.985 ± 0.1
same,NP40-soluble protein abundance,[2]; concentration: 10mM,0.983 ± 0.09
same,NP40-soluble protein abundance,[3]; concentration: 1mM,0.959 ± 0.015
same,NP40-soluble protein abundance,[3]; concentration: 2mM,0.9 ± 0.021
same,NP40-soluble protein abundance,[3]; concentration: 4mM,0.893 ± 0.022
same,NP40-soluble protein abundance,[3]; concentration: 6mM,0.889 ± 0.048
same,NP40-soluble protein abundance,[3]; concentration: 8mM,0.921 ± 0.032
same,NP40-soluble protein abundance,[3]; concentration: 10mM,0.886 ± 0.025
same,NP40-soluble protein abundance,[4]; concentration: 1mM,1.03 ± 0.091
same,NP40-soluble protein abundance,[4]; concentration: 2mM,1.04 ± 0.052
same,NP40-soluble protein abundance,[4]; concentration: 4mM,1.06 ± 0.075
same,NP40-soluble protein abundance,[4]; concentration: 6mM,1 ± 0.088
same,NP40-soluble protein abundance,[4]; concentration: 8mM,1.05 ± 0.023
same,NP40-soluble protein abundance,[4]; concentration: 10mM,1.04 ± 0.025
same,NP40-soluble protein abundance,[5]; concentration: 1mM,1.04 ± 0.076
same,NP40-soluble protein abundance,[5]; concentration: 2mM,1.06 ± 0.1
same,NP40-soluble protein abundance,[5]; concentration: 4mM,1.09 ± 0.08
same,NP40-soluble protein abundance,[5]; concentration: 6mM,1.01 ± 0.14
same,NP40-soluble protein abundance,[5]; concentration: 8mM,1.03 ± 0.11
same,NP40-soluble protein abundance,[5]; concentration: 10mM,1.03 ± 0.1
same,NP40-soluble protein abundance,[6]; concentration: 1mM,1.04 ± 0.096
same,NP40-soluble protein abundance,[6]; concentration: 2mM,1 ± 0.081
same,NP40-soluble protein abundance,[6]; concentration: 4mM,1.05 ± 0.072
same,NP40-soluble protein abundance,[6]; concentration: 6mM,0.979 ± 0.085
same,NP40-soluble protein abundance,[6]; concentration: 8mM,1.05 ± 0.075
same,NP40-soluble protein abundance,[6]; concentration: 10mM,1.01 ± 0.053
